The values that follow come from PubChem BioAssay.

Assay [1] is described as follows: optical density shifts of acrAB sulA E. coli – strain DRC41, OD650, 48 h, E. coli filamentation inducer project, primary screen (AID 1152).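 Further: E. coli MC1000 strain DRC41 lacking acrAB efflux pump and sulA.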 The conditions noted are these: higher = more signal, called active from +8 up or from −8 down.
Assay [2] can be described thus: probe aLefty1 binding on compound microarray – biochemical, small-molecule microarray, 635/667 nm fluorescence, primary screen (AID 1153).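 Further: score merges spot fluorescence with signal-to-noise ratio from the scanned slide images.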 The conditions noted are these: higher = more signal.
A short description of assay [3]: plasmodial surface anion channel blockers, osmotic lysis – cell-based, P. falciparum Indochina, OD700, 1 h, primary screen (AID 1154). Conditions: P. falciparum Indochina infected RBC osmotic lysis, higher = more signal, called active from +8 up or from −8 down.
Assay [4] can be described thus: plasmodial surface anion channel blockers, osmotic lysis – cell-based, P. falciparum Indochina, OD700, 2 h, primary screen (AID 1155).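 Further: lysis reports solute entry through the parasite surface anion channel PSAC.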 The conditions noted are these: P. falciparum Indochina infected erythrocytes, higher = more signal, called active from +8 up or from −8 down.
The nature of assay [5]: changes in parasitized red cell lysis, either direction – P. falciparum Indochina, OD700, 3 h, PSAC antagonist project, primary screen (AID 1156). The conditions noted are these: P. falciparum-infected erythrocytes, osmotic lysis, higher = more signal, called active from +8 up or from −8 down.
Assay [6] in a line: plasmodial surface anion channel blockers, osmotic lysis – cell-based, P. falciparum Indochina, OD700, 18 h, primary screen (AID 1157). Conditions: P. falciparum Indochina infected erythrocytes, osmotic lysis OD700, 18 h; higher = more signal, called active from +8 up or from −8 down.
Assay [7] is described as follows: S6 kinase pathway phospho-S6 level changes – cell-based, A549, cytoblot, luminescence, serum-stimulated, primary screen (AID 1158).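 Further: serum-stimulated A549 lung adenocarcinoma cells; signal is phosphorylated S6 detected by cytoblot immunostaining with HRP secondary.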 The conditions noted are these: 5 h, higher = more signal.
Assay [8] deals with NADPH oxidase 2 (Homo sapiens) (UniProt P04839). Nature of the assay: compounds shifting NOX2 Amplex Red fluorescence – cell-based, HEK293-NOX2, PMA-stimulated, NOX inhibitor project, primary screen (AID 1159). Further: test concentration not given here. Conditions: 45 min, higher = more signal, called active from +8 up or from −8 down.
Assay [9] concerns the target NADPH oxidase 4 (Homo sapiens) (UniProt Q9NPH5). Nature of the assay: compounds shifting NOX4 Amplex Red fluorescence – cell-based, HEK293-NOX4, tetracycline-induced, NOX inhibitor project, primary screen (AID 1160). Conditions: HEK293-NOX4, Amplex Red H2O2 fluorescence, 45 min; higher = more signal, called active from +8 up or from −8 down.
Assay [10] addresses NADPH oxidase 5 (Homo sapiens) (UniProt Q96PH1). Nature of the assay: compounds shifting NOX5 Amplex Red fluorescence – cell-based, HEK293-NOX5, NOX inhibitor project, primary screen (AID 1161). The conditions noted are these: HEK293-NOX5, ionomycin, 45 min, higher = more signal.
Assay [11] in a line: compound effects on lung adenocarcinoma cell viability – A549, calcein-AM fluorescence, 48 h, basal, profiling panel (AID 1162). Further: test concentration not given here. The conditions noted are these: higher = more signal.
The nature of assay [12]: compound effects on differentiated 3T3-L1 adipocyte viability – cell-based, 3T3-L1 adipocytes, calcein-AM fluorescence, 48 h, basal, profiling panel (AID 1163). Further: test concentration not given here. The conditions noted are these: 3T3-L1 adipocytes viability, higher = more signal.
Assay [13] is described as follows: compound effects on hepatocellular carcinoma cell viability – HepG2, calcein-AM fluorescence, 48 h, basal, profiling panel (AID 1164). Further: test concentration not given here. The conditions noted are these: higher = more signal.
Assay [14] can be described thus: compound effects on multiple myeloma cell viability – MM1S, calcein-AM fluorescence, 48 h, basal, profiling panel (AID 1165). Further: test concentration not given here. Conditions: higher = more signal.
Assay [15] is described as follows: calcein-AM signal in unstimulated myeloma cells – cell-based, calcein-AM fluorescence, 48 h, PK04 Diversity Set, profiling panel (AID 1166).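 Further: cells grown under basal conditions without added stimulus; test concentration not given here.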 The conditions noted are these: RPMI8226 myeloma viability, higher = more signal.
A short description of assay [16]: JC-1 mitochondrial signal, unstimulated HepG2 cells – cell-based, JC-1 fluorescence, 24 h, 100 nL compound, profiling panel (AID 1167). Further: test concentration not given here. The conditions noted are these: HepG2 mitochondrial potential, higher = more signal.
Assay [17] can be described thus: JC-1 mitochondrial signal, unstimulated adipocytes – cell-based, JC-1 fluorescence, 3T3-L1 adipocytes, 24 h, 100 nL compound, profiling panel (AID 1168). Further: test concentration not given here. Conditions: JC-1 mitochondrial fluorescence, higher = more signal, called active from +8 up or from −8 down.
Assay [18] in a line: JC-1 mitochondrial signal, unstimulated myeloma cells – cell-based, JC-1 fluorescence, RPMI8226, 24 h, 100 nL compound, profiling panel (AID 1169). Further: test concentration not given here. The conditions noted are these: JC-1 mitochondrial potential fluorescence, higher = more signal.
Assay [19] in a line: JC-1 mitochondrial signal, unstimulated MM1S myeloma – cell-based, JC-1 fluorescence, 24 h, 100 nL compound, profiling panel (AID 1170). Further: test concentration not given here. The conditions noted are these: MM1S mitochondrial potential, higher = more signal.
Assay [20] can be described thus: resazurin metabolic signal in A549 cells – cell-based, resazurin fluorescence, 24 h, PK04 Diversity Set, profiling panel (AID 1171). Further: test concentration not given here. The conditions noted are these: A549 viability, higher = more signal, called active from +8 up or from −8 down.

Structures are written as SMILES. The source made the active and inactive calls.

Sequence of NADPH oxidase 2 (Homo sapiens) (P04839 whole entry, looked up): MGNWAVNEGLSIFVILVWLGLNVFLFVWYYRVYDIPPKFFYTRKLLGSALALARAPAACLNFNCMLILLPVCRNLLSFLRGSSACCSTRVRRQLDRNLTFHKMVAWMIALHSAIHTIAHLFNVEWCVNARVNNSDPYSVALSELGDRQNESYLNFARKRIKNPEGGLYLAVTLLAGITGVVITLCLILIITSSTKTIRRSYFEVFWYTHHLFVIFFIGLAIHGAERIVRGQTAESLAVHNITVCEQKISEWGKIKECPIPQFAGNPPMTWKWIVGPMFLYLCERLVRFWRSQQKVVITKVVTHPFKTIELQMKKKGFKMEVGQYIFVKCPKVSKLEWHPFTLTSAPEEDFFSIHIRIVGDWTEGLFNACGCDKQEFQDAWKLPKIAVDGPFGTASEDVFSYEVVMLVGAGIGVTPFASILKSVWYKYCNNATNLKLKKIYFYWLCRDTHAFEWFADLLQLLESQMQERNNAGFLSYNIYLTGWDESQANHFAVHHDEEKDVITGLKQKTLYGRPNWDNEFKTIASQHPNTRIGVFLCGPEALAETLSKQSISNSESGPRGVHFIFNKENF
Sequence of NADPH oxidase 5 (Homo sapiens) (Q96PH1 whole entry, looked up): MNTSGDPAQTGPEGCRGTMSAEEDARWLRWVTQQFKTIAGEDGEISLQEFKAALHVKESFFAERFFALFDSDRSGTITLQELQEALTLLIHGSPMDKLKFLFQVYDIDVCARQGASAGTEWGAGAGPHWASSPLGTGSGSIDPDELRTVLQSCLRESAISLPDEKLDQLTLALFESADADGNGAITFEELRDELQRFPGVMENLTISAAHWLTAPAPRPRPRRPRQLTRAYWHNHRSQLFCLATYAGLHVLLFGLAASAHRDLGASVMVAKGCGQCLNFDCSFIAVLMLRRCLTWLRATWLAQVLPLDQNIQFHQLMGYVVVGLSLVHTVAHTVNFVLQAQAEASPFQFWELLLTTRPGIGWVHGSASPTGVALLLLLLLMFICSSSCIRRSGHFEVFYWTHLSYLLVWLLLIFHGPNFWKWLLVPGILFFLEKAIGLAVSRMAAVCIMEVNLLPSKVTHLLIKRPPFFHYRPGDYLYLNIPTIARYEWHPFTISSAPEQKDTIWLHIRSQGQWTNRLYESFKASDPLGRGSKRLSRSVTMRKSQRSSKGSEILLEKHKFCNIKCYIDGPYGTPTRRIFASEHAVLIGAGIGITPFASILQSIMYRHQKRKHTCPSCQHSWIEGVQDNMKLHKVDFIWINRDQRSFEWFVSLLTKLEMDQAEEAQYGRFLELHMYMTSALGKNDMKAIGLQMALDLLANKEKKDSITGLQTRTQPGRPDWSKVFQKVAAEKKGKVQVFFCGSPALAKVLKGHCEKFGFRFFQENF
Sequence of NADPH oxidase 4 (Homo sapiens) (Q9NPH5 whole entry, looked up): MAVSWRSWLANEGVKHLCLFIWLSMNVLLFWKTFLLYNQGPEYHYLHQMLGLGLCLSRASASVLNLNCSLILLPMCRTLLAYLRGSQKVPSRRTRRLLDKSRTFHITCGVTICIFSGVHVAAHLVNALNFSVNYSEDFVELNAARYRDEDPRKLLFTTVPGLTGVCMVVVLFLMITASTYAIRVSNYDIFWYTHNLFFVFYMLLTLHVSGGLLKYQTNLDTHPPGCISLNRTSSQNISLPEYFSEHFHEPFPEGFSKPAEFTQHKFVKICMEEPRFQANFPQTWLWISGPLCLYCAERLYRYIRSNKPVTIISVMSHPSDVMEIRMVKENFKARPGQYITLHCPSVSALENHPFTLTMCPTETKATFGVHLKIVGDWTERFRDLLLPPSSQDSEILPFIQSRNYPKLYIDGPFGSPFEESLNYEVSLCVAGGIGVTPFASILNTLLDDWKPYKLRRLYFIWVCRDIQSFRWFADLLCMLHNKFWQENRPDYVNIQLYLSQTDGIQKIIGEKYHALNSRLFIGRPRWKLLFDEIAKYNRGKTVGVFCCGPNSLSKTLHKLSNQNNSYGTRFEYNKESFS

In the case of `COC(=O)[C@@]1(Cc2ccc(OC)cc2)[C@H]2c3cc(C(=O)N4CCCC4)n(Cc4ccc(Cl)c(C(F)(F)F)c4)c3C[C@H]2CN1C(=O)c1ccccc1`, the z-score in [1] was -0.557 (inactive); in [3] it was 1.24 (inactive); in assay [4], -0.382 (inactive); in assay [5] it was -0.397 (inactive); in assay [6] it was -1.17 (inactive); in assay [7] it was 2.85. Besides, the z-score in [8] is 0.449 (inactive); in assay [9], 1.28 (inactive); in [10], -4.74; in assay [11] it was -0.305; in [12], 0.134; in assay [13], 0.931. Moreover, the z-score in [14] was -0.963; in assay [15], -0.741; in assay [16], 2.07; in assay [17] it was 0.15 (inactive); in [18] it was -0.671; in assay [19], -1.63. Besides, in [20], the z-score was -0.134 (inactive). The same molecule returned a composite z-score in assay [2] of 1.19.

As for `CC(C)[Si](C#CCCc1ccccc1)(O[C@H](c1ccccc1)c1cn(Cc2ccccc2)nn1)C(C)C`, the z-score in assay [1] is 1.09 (inactive); in assay [3], 1.36 (inactive); in assay [4], 0.308 (inactive); in assay [5], -0.329 (inactive); in assay [6], 0.53 (inactive); in [7] it was 0.534. The z-score was -0.967 (inactive) in assay [8]; -0.899 (inactive) in assay [9]; -3.17 in assay [10]; -0.865 in assay [11]; 0.254 in [12]; -1.01 in [13]. For the same molecule, the z-score in assay [14] was -0.505; in [15] it was -0.297; in assay [16] it was 0.907; in [17], -0.979 (inactive); in assay [18], -0.631; in [19], -1.08. Moreover, the z-score in assay [20] was 1.43 (inactive). In [2], this molecule returned a composite z-score of 0.188.

As to `C=CCOC(=O)[C@H]1[C@@H]2C(=O)O[C@@H](c3ccccc3)[C@@H](c3ccccc3)N2[C@@H](c2ccc(OCCOC(=O)[C@H]3C[C@H]4C(=O)N[C@@H](CC(C)C)C(=O)N4[C@H]3c3ccc(O)cc3)cc2)[C@]12C(=O)Nc1ccccc12`, the z-score in assay [1] is 0.324 (inactive); in assay [3], 1.64 (inactive); in [4], 0.998 (inactive); in assay [5] it was 3.83 (inactive); in assay [6] it was 0.964 (inactive); in assay [7], 0.758. Besides, the z-score was 1.2 (inactive) in assay [8]; 0.776 (inactive) in assay [9]; 1.4 in assay [10]; 0.0118 in [11]; -0.382 in assay [12]; 0.414 in assay [13]. Moreover, the z-score was 0.178 in assay [14]; 0.34 in assay [15]; -1.78 in assay [16]; 1.05 (inactive) in assay [17]; -0.485 in assay [18]; -1.19 in [19]. In assay [20], the z-score is 1.96 (inactive). In addition, in [2], the composite z-score was 0.13.

For `COCCOC(=O)N1C(=O)[C@@]2(c3cc(C#Cc4ccc(OC)cc4)ccc31)[C@H](c1ccc(OCCO)cc1)N1[C@H](c3ccccc3)[C@H](c3ccccc3)OC(=O)[C@H]1[C@@H]2C(=O)NC[C@H](O)c1ccccc1`, the z-score in [1] is -0.0906 (inactive); in [3], 4.14 (inactive); in [4] it was 2.07 (inactive); in assay [5] it was 0.0276 (inactive); in [6], 1.24 (inactive); in assay [7], -0.539. For the same molecule, the z-score in [8] was 1.27 (inactive); in assay [9] it was 0.708 (inactive); in [10], 1.11; in [11] it was 0.0843; in assay [12], -0.129; in assay [13] it was -0.294. Also, the z-score is -0.291 in assay [14]; -1.48 in assay [15]; -0.305 in [16]; 1.67 (inactive) in [17]; -0.68 in assay [18]; -1.52 in assay [19]. For the same molecule, in assay [20], the z-score is -0.377 (inactive). In assay [2], this molecule displayed a composite z-score of 0.257.

Take `CC(C)=C1C(=O)C(c2ccccc2)=C2CN3C(=O)N(CCc4ccccc4)C(=O)[C@]3(C)[C@H]21`: the z-score is -2.52 (inactive) in assay [1]; 28.2 (active) in assay [3]; 24.2 (active) in [4]; 1.63 (inactive) in assay [5]; 1.62 (inactive) in assay [6]; -0.832 in [7]. In addition, the z-score in assay [8] is -1.16 (inactive); in [9] it was -1.55 (inactive); in assay [10] it was -0.718; in [11], 0.559; in assay [12], -0.342; in assay [13], 0.302. Moreover, the z-score in [14] was -2.06; in [15], -3.46; in assay [16] it was 1.87; in assay [17], -1.43 (inactive); in assay [18] it was -0.879; in [19], -1.66. Moreover, in assay [20], the z-score was -0.337 (inactive). The molecule also yielded a composite z-score in assay [2] of 0.298.

As to `COc1cc(CO)cc(I)c1O[C@H]1C=C(C(=O)NCCO)C[C@@H](NC2CCCCCC2)[C@@H]1O`, the z-score in assay [1] is 0.818 (inactive); in [3] it was 10.1 (active); in assay [4] it was 1.55 (inactive); in [5], 3.68 (inactive); in assay [6], 1.09 (inactive); in assay [7] it was 0.565. Further, the z-score in assay [8] was 0.287 (inactive); in [9] it was -0.789 (inactive); in [10], -0.579; in assay [11], -0.226; in assay [12], -0.174; in assay [13], 0.806. Further, the z-score in assay [14] is -3.23; in [15], -0.334; in [16] it was 1.09; in assay [17], 0.426 (inactive); in [18], -0.441; in assay [19] it was -3.21. In addition, in [20], the z-score is 0.406 (inactive). Moreover, the composite z-score in assay [2] is 0.0313.

As for `COC(=O)C(CC#Cc1ccc2c(c1)[C@]1(C(=O)N2)[C@H](c2ccccc2OCCO)N2[C@H](c3ccccc3)[C@H](c3ccccc3)OC(=O)[C@H]2[C@@H]1C(=O)N1CCc2cc(OC)c(OC)cc2C1)C(=O)OC`, the z-score in assay [1] is 0.447 (inactive); in [3], 3.28 (inactive); in [4] it was 2.24 (inactive); in assay [5], 2.54 (inactive); in [6], 1.25 (inactive); in [7], -0.033. In addition, the z-score is 1.74 (inactive) in assay [8]; 1.52 (inactive) in [9]; 1.73 in assay [10]; 0.734 in assay [11]; -0.19 in assay [12]; 2.08 in assay [13]. For the same molecule, the z-score in [14] was 0.857; in [15], -0.0217; in assay [16], -0.112; in [17], 2.3 (inactive); in assay [18], -0.941; in assay [19], -1.47. Also, the z-score in [20] was -0.63 (inactive). For the same molecule, the composite z-score in [2] was found to be 0.0215.

With `CCOC(=O)C1=CCC(c2cc3ccccc3[nH]2)N(CCN2CC(C(=O)OCC)=CCC2c2cc3ccccc3[nH]2)C1` (stereo not given), the z-score was -0.889 (inactive) in assay [1]; 4.01 (inactive) in [3]; 1.41 (inactive) in assay [4]; 2.42 (inactive) in [5]; 1.03 (inactive) in assay [6]; 1.56 in assay [7]. Moreover, the z-score in [8] was -0.756 (inactive); in assay [9] it was -0.315 (inactive); in assay [10], -0.307; in [11], -0.638; in assay [12], 0.552; in [13], 0.105. Moreover, the z-score in assay [14] is 0.183; in assay [15] it was -0.54; in [16] it was -0.4; in assay [17], -0.73 (inactive); in [18] it was -0.111; in assay [19], -1.83. In addition, the z-score in assay [20] is 0.161 (inactive). In assay [2], this molecule came in with a composite z-score of 0.379.
